VACV mCherry inh – vaccinia inhibition (mCherry reporter); AID 720579; 310,000 tested, 0.63% active; Potency, µM (series often up to 36.5 µM), for the others: at the top dose activity change, negative = inhibition, most hits filed as inhibitors; Vaccinia virus mCherry reporter infection, fluorescence; calls by dose curve; tested in A549 cells; further: potency means the concentration at half of the fitted maximal effect; on the % scale 0 is the no-effect control and ±100 the full control effect; nearly all actives have a fitted effect of over 35% in size
HCMV inh – inhibitors of human cytomegalovirus | 410,000 tested, 4.5% active | HFF cells, HCMV-luciferase reporter, 72 h; active compounds read low | activity change, negative = inhibition, % at 57.5 µM; in the data active means activity change below about -60%; inconclusive means no clear call, values can overlap the other calls; inactive means above about -39%; further: on the % scale 0 is the no-effect control and ±100 the full control effect
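After 16 h attachment at 37C, HFF cells received test compound and HCMV-luciferase (1 PFU/cell); reporter luminescence read 72 h later, data normalized against buffer-only and known inhibitor Salinomycin.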
Marburg entry inh – blocks Marburg virus binding to or entry into cells; Marburg virus pseudotyped entry inhibition, cell reporter; Potency, µM (titrated, usually from 37.8 µM), for inactives: top-dose activity change, negative = inhibition, actives largely listed as inhibitors; 300,000 tested, 1.8% active; AID 540276; calls by dose curve; tested in HEK293 cells; further: potency means the concentration at half of the fitted maximal effect; on the % scale 0 is the no-effect control and ±100 the full control effect
HCV inhibitor – blocks hepatitis C virus | Huh7.5.1 HCVcc-Cre infection, luciferase reporter, 44 h | Potency, µM (highest dose often 41.8 µM), without a hit: at the highest dose activity change, negative = inhibition, most hits filed as inhibitors | 340,000 tested, 3.4% active | AID 651820; further: potency means the concentration at half of the fitted maximal effect; on the % scale 0 is the no-effect control and ±100 the full control effect
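A cell-based infection assay in which seeded cells (1,000 per well) receive test compound after 4 h, are inoculated with HCVcc-Cre at approximately 0.5 moi, and are incubated 44 h before luminescence detection.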
Lassa entry inh – blocks Lassa virus binding to or entry into cells | Lassa virus pseudotype entry inhibition, cell reporter | Potency, µM (titrated, usually from 37.9 µM), without a hit: at the highest dose activity change, negative = inhibition, hits mostly inhibitors | 300,000 tested, 1.2% active; calls by dose curve; tested in HEK293 cells; further: potency means the concentration at half of the fitted maximal effect; on the % scale 0 is the no-effect control and ±100 the full control effect; nearly all actives have a fitted effect of over 50% in size
Vaccinia Venus – vaccinia inhibition (Venus reporter) | 330,000 tested, 0.46% active | Vaccinia virus Venus reporter expression, fluorescence | Potency, µM (top dose mostly 36.5 µM), without a hit: at the top dose activity change, negative = inhibition, actives largely listed as inhibitors; calls by dose curve; tested in A549 cells; further: potency means the concentration at half of the fitted maximal effect; on the % scale 0 is the no-effect control and ±100 the full control effect; nearly all actives have a fitted effect of over 30% in size
HeLa G2M arrest – inducers of G2/M cell cycle arrest in HeLa cells; shares compounds with Marburg entry inh; HeLa cell cycle G2/M arrest, Hoechst DNA content imaging; Potency, µM, actives largely listed as inhibitors; 25 tested, 60% active
WI-38 tox – WI-38 cytotoxicity of perinucleolar compartment inhibitors; AID 2729; Potency, µM (top dose mostly 46.1 µM), without a hit: at the top dose activity change, negative = cytotoxicity, actives largely listed as inhibitors; shares compounds with Marburg entry inh; WI-38 normal lung fibroblasts, ATPLite luminescence ATP viability, 24 h; 120 tested, under 10 active
PNC inh conf – confirmation of perinucleolar compartment assembly inhibitors; shares compounds with Marburg entry inh; PC3M PTB-GFP, PNC prevalence imaging, 16 h; Potency, µM (doses to about 46.1 µM), for the others: at the top dose activity, negative = PNC inhibition, most hits filed as inhibitors; 120 tested, 50% active; AID 2730
PC3M casp3-7 – activates caspase 3/7 in PC3M cells in PNC counter-screen. shares compounds with Marburg entry inh. PC3M-GFP caspase 3/7 activation, luminescence, 24 h. activity change, positive = activation, % at 46.1 µM. 120 tested, under 10 active. AID 2731
The depositor's hits bear a star; u = inconclusive; x = not tested or not shown; [ ] = remark or other dose. The list is not random: actives were taken first. Their share in the collection is about 7.8%. Unless noted, the call rests on the fitted dose curve; in most records, active means well fitted curve in the direction sought with a large enough effect; inconclusive means small, poorly fitted or top-dose-only effect, or another doubt; inactive means no such curve, though single readings can be large; an effect the other way counts as inactive or inconclusive.

SMILES	VACV mCherry inh	HCMV inh	Marburg entry inh	HCV inhibitor	Lassa entry inh	Vaccinia Venus	WI-38 tox	PNC inh conf	PC3M casp3-7	others
O=C1C(Nc2ccccc2)=C/C(=N/S(=O)(=O)c2cccs2)c2ccccc21	8.91µM*	x	4.11µM*	3.98µM*	u	10µM*	28.2µM*	u	u
CC(=O)Nc1ccc(S(=O)(=O)Oc2ccc3c(c2)C(C)=CC(C)(C)N3)cc1	x	x	u	u	0.82µM*	x	-10.0%	5.01µM*	-5.0
COc1cc(CNc2nc(C)c(-c3ccn(CC4CCCN(C)C4)n3)s2)ccc1F (stereo not drawn)	-13.1%	x	x	x	x	-5.9%	x	x	x
Cc1ccc(NC2=C/C(=N/S(=O)(=O)c3cccs3)c3ccccc3C2=O)cc1	-15.2%	-102.0*	4.61µM*	u	4.11µM*	u	31.6µM*	25.1µM*	u
Cc1ccc2oc(-c3ccc(NC(=O)COc4ccccc4)cc3O)nc2c1	-26.7%	x	x	x	x	-23.9%	x	x	x
Cc1cc(C(=O)Cn2nnc3ccccc3c2=O)c(C)n1-c1ccccc1F	x	-86.9*	3.16µM*	u	1.12µM*	-7.4%	14.1µM*	4.47µM*	-18.8
CC(C)(C)c1nc(SCC(=O)Nc2nc3c(s2)CCCC3)c2ccccc2n1	u	-61.3*	1.03µM*	u	1.03µM*	21.6%	-5.1%	7.08µM*	-11.0
COc1ccc(-c2sc(Nc3ccccc3)n[n+]2-c2ccccc2)cc1Br	-17.9%	u	x	5.6%	x	-4.4%	x	x	x
COc1ccc(-c2cc(C#N)nc(N3CCN(C)CC3)n2)cc1	-4.2%	-24.0	u	12.6µM*	14.1%	-12.7%	21.6%	u	-7.7
COC(=O)c1c(-c2ccccc2)csc1NC(=O)c1c(-c2ccccc2)noc1C	6.31µM*	-78.5*	1µM*	u	0.891µM*	18.7%	13.0%	3.98µM*	0.8
Cc1cc(=O)[nH]c(N=N/C(=N/Nc2ccccc2C)c2ccccc2)n1	x	-85.8*	0.794µM*	u	3.98µM*	-6.6%	-6.9%	u	-8.4
CCOC(=O)C(CC)Sc1ccc2nnc(CCNS(=O)(=O)c3ccc(C)cc3)n2n1 (stereo not drawn)	-10.7%	31.2	x	x	-10.6%[46.1 µM]	-5.5%	x	x	x
C[C@]12Cc3cn4c(nc3C=C1CCC1C2CC[C@@]2(C)[C@H]1CC[C@@]2(O)C#N)nc1ccccc14 (stereo partly drawn)	x	x	10µM*	x	5.17µM*	x	x	x	x	HeLa G2M arrest=u
C#CCn1c(S(=O)(=O)Cc2ccc(F)cc2)nc(-c2ccccc2)c1-c1ccccc1	x	-97.3*	0.92µM*	u	3.66µM*	x	-24.2%	7.94µM*	-3.4
CCOC(=O)c1scc(-c2ccccc2)c1S(=O)(=O)Nc1ccccc1OC	-6.9%	-11.1	x	x	8.6%[46.1 µM]	-5.6%	x	x	x
N#C/C(=C\c1cn[nH]c1-c1ccc(Cl)cc1)C(=O)NC1CC1	x	x	-20.9%	-13.5%	u	x	x	x	x
O=C(Cc1coc2ccc3ccccc3c12)Nc1nnc(C2CC2)s1	12.6µM*	-77.4*	u	u	2.51µM*	12.5%	-7.2%	7.94µM*	1.1
CC1=C(C(=O)NCc2ccccc2F)C2(CCCCC2)OC1=O	9.8%	3.4	x	x	-3.0%[46.1 µM]	-0.8%	x	x	x
C=CCNC(=S)N/N=C(\C)c1ccccn1	x	-102.5*	0.259µM*	-28.8%	0.206µM*	x	-26.5%	5.01µM*	-2.8
